From ChEMBL document CHEMBL1157539, “Thousands of chemical starting points for antimalarial lead identification” (Nature, 2010)
Several values for one entry are separate records, joined by “and”; a condition that tells them apart may be missing. Equal entries are not always repeated.

How the values were obtained:
Assay type in all cases: functional
[1] = tested on: Plasmodium falciparum; assay: GSK_TCMDC: Inhibition of Plasmodium falciparum 3D7 in whole red blood cells, using parasite LDH activity as an index of growth. Test compounds present at 2uM
[2] = tested on: Plasmodium falciparum; assay: GSK_TCMDC: Inhibition of Plasmodium falciparum Dd2 in whole red blood cells, using parasite LDH activity as an index of growth. Test compounds present at 2uM
[3] = tested on: HepG2; assay: GSK_TCMDC: Percent inhibition of human HepG2 cell line. Test compounds present at 10uM.

| Compound | Inhibition [1] | Inhibition [2] | Inhibition [3] |
| --- | --- | --- | --- |
| COC(=O)c1ccc(CC(C)NCC(O)c2cccc(C(F)(F)F)c2)c(Cl)c1 (stereo not given) | 99% | 98% | 0% |
| COc1cc2nc(N(C)C3CCN(Cc4ccccc4)CC3)nc(N)c2cc1OC | 99% | 93% | 19% |
| CCCCCCC(C)(C)c1cc(O)c2c3c(c(=O)oc2c1)CCN(Cc1ccccc1)C3.Cl | 100% | 99% | 3% |
| Cc1cc(O)cc2c(C3CCN(CC4CCC(NC(=O)/C=C/c5ccccc5Cl)CC4)CC3)c[nH]c12 (stereo not given) | 99% | 84% | 21% |
| CO/C=C(/C(=O)OC)c1ccccc1Oc1cc(Oc2ccccc2C#N)ncn1 [AZOXYSTROBIN] | 98% | 98% | 7% |
| FC(F)(F)c1ccc(NC(=S)NC2CCC(CN3CCC(c4c[nH]c5ccccc45)CC3)CC2)cc1 (stereo not given) | 100% | 100% and 99% | 65% and 92% |
| Oc1ccc(CN2CCN(CCOC(c3ccc(F)cc3)c3ccc(F)cc3)CC2)cc1Cl | 96% | 87% | 19% |
| CC[C@H]1CN2CC[C@H]1C[C@@H]2[C@@H](O)c1ccnc2ccccc12 | 98% | 20% | 10% |
| CN1CCN(c2ccc3[nH]c(-c4ccc5[nH]c(-c6ccc(O)cc6)nc5c4)nc3c2)CC1.Cl.O | 99% | 100% | 0% |
| O=C(/C=C/c1c(Cl)cccc1Cl)NC1CCC(CN2C3CCC2CC(c2c[nH]c4ccccc24)C3)CC1 (stereo not given) | 95% | 18% | 40% |
